{"source": "PubChem BioAssay AID1851", "about": "(National Center for Advancing Translational Sciences (NCATS), 2009)", "note": "Several values for one entry are separate records, joined by “and”; a condition that tells them apart may be missing. Equal values may be shown once. Out of some 16,000 compounds screened, about 5,800 (36%) were called active. Another 23% or so got no clear call; they are omitted. The call rests on the fitted dose curve; in most records, active means well fitted curve in the direction sought with a large enough effect; inconclusive means small, poorly fitted or top-dose-only effect, or effect the other way; inactive means no such curve, though single readings can be large or run the other way. The list shows a part of the results. A structure can be active in one record and inactive in another. On the % scale 0 is the no-effect control and ±100 the full control effect."}
{"molecular_target": "Cytochrome P450 2C19 (Homo sapiens) (UniProt P33261)", "sequence (P33261 whole entry, looked up)": "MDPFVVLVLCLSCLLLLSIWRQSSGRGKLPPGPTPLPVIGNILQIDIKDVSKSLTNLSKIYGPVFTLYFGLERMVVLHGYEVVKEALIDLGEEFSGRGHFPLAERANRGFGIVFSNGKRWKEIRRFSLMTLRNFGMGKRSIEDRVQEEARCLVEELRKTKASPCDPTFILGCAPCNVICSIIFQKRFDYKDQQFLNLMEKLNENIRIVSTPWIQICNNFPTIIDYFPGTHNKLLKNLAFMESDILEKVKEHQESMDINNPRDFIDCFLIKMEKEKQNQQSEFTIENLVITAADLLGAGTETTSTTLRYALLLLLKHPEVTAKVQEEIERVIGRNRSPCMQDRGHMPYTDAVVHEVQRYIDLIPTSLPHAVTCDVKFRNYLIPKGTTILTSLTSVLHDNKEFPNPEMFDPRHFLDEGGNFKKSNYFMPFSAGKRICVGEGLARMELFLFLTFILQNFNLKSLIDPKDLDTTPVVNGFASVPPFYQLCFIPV", "test": "Cytochrome panel assay with activity outcomes", "details": "recombinant CYP, pro-luciferin dealkylation, luminescence, p450-cyp2c19; series mostly up to 57.1 µM; activity, negative = inhibition: at the top concentration"}
{"smiles": "C=CCN1CCc2cccc3c2[C@@H]1Cc1ccc(O)c(O)c1-3", "activity, negative = inhibition": "-54% (inactive)"}
{"smiles": "O=C(O)[C@H]1[O][Sb][O][C@@H](C(=O)O)C1O", "note": "(stereo partly drawn)", "activity, negative = inhibition": "15.3% [at 11.4 µM] (inactive)"}
{"smiles": "O=P(O)(O)CCP(=O)(O)O", "activity, negative = inhibition": "13.6% [at 11.4 µM] (inactive)"}
{"smiles": "O=C(Nc1ccc(F)cc1F)c1cccnc1Oc1cccc(C(F)(F)F)c1", "AC50": "1260 nM (active)"}
{"smiles": "COCCNC(=S)NC1CC2CCCC(C1)N2Cc1cccs1", "note": "(stereo not drawn)", "activity, negative = inhibition": "-11.7% (inactive)"}
{"smiles": "C[C@@H]1O[C@H]1P(=O)(O)O", "activity, negative = inhibition": "28.4% (inactive)"}
{"smiles": "C/C(O)=C(/C#N)C(=O)Nc1cc(Br)ccc1Br", "activity, negative = inhibition": "27.1% (inactive)"}
{"smiles": "O=C(Nc1cccc(F)c1)N1CC2(CCN(C(=O)Oc3ccccc3)CC2)C1", "activity, negative = inhibition": "-16.3% (inactive)"}
{"smiles": "CC(C)NP(=O)(NC(C)C)OP(=O)(NC(C)C)NC(C)C", "activity, negative = inhibition": "-22.2% (inactive)"}
{"smiles": "c1ccc(C2CC2)c(OCC2=NCCN2)c1", "activity, negative = inhibition": "-31.6% (inactive)"}
{"smiles": "CN1CCC2(CC1)CCN(C(=O)Oc1ccccc1)CC2", "activity, negative = inhibition": "-2.06% (inactive)"}
{"smiles": "NC(N)=NCCN=C(N)N", "activity, negative = inhibition": "-3.51% [at 11.4 µM] (inactive)"}
{"smiles": "CC1=NN(c2ccc(S(=O)(=O)O)cc2C)C(=[OH+])[C@H]1N=Nc1cc(S(=O)(=O)O)ccc1C(=O)O.O.[Cr]", "activity, negative = inhibition": "33.2% [at 11.4 µM] (inactive)"}
{"smiles": "CCn1cc(C(=O)O)c(=O)c2cc3c(cc21)OCO3", "activity, negative = inhibition": "3.65% [at 25.6 µM] (inactive)"}
{"smiles": "CCCCc1nc2ccccc2c(=O)n1-c1ccc(Cl)cc1[N+](=O)[O-]", "AC50": "inactive"}
{"smiles": "COc1ccc(NC(=O)N2CCCC3(CCN(C(=O)Oc4ccccc4)CC3)C2)cc1", "activity, negative = inhibition": "-40.4% (inactive)"}
{"smiles": "CC[N+](CC)(CCNC(=O)C(=O)NCC[N+](CC)(CC)Cc1ccccc1Cl)Cc1ccccc1Cl", "activity, negative = inhibition": "15.6% (inactive)"}
{"smiles": "CN1CCN(c2ncc3ncc(=O)n(C)c3n2)CC1", "activity, negative = inhibition": "-10.5% (inactive)"}
{"smiles": "CNCCCc1ccccc1", "activity, negative = inhibition": "-25% (inactive)"}
{"smiles": "CC(C)Oc1cc(-n2c(=S)[nH]c3ccccc3c2=O)c(Cl)cc1Cl", "AC50": "224 nM (active)"}
{"smiles": "COc1ccc2cc1Oc1ccc(cc1)C[C@H]1c3cc(c(OC)cc3CCN1C)Oc1c(OC)c(OC)cc3c1[C@@H](C2)N(C)CC3", "activity, negative = inhibition": "-36.6% [at 11.4 µM] (inactive)"}
{"smiles": "O=C(O)c1ccccc1Nc1cccc(C(F)(F)F)c1", "activity, negative = inhibition": "34.9% [at 25.6 µM] (inactive)"}
{"smiles": "N[C@H](Cc1ccc(N(CCCl)CCCl)cc1)C(=O)O", "AC50": "inactive"}
{"smiles": "CCN(CC)CCn1ncc2c(N)ncnc21", "activity, negative = inhibition": "-2.72% [at 11.4 µM] (inactive)"}
{"smiles": "CC(O)(CS(=O)(=O)c1cccc(C(F)(F)F)c1)C(=O)Nc1ccc(C(F)(F)F)cc1", "note": "(stereo not drawn)", "AC50": "794 nM (active)"}
{"smiles": "CCOC(=O)c1c(NC(=O)C(c2ccccc2)c2ccccc2)sc2c1C1CCN2CC1", "AC50": "3550 nM (active)"}
{"smiles": "O=C(CNS(=O)(=O)c1ccc(Br)s1)N1CCC2(CC1)OCCO2", "AC50": "2820 nM (active)"}
{"smiles": "Cc1c2cc[n+](CCN3CCCCC3)cc2c(C)c2c1[nH]c1ccc(O)cc12", "activity, negative = inhibition": "17.2% [at 11.4 µM] (inactive)"}
{"smiles": "CCCN1CCO[C@@H]2c3cc(O)ccc3OC[C@H]21", "activity, negative = inhibition": "-29.4% (inactive)"}
{"smiles": "CC(C)n1cnc2c(C(=O)N[C@H]3CN4CCC3CC4)cc(Cl)cc21", "AC50": "1000 nM (active)"}
{"smiles": "c1ccc2c(c1)OC[C@@H](C1=NCCN1)O2", "AC50": "inactive and 7.94 µM (active)"}
{"smiles": "CC(=O)O[C@@H]1CN2CCC1CC2", "activity, negative = inhibition": "-13.1% (inactive)"}
{"smiles": "O[C@@H]1[C@@H]2c3cc4c(cc3CN3CCC(=C[C@@H]1O)[C@H]23)OCO4", "activity, negative = inhibition": "10.7% [at 25.6 µM] (inactive)"}
{"smiles": "[N-]=[N+]=NCC(=O)c1c[nH]c(=O)[nH]c1=O", "activity, negative = inhibition": "30.9% [at 11.4 µM] (inactive)"}
{"smiles": "C[C@@H](N)Cn1ccc2cc(F)c(Cl)cc21", "activity, negative = inhibition": "-25.1% (inactive)"}
{"smiles": "COc1ccc(CCNc2cc(-c3ccccc3)nc3ncnn23)cc1", "AC50": "11200 nM (active)"}
{"smiles": "O=C(O)c1cc[c]([Hg][S]c2ncnc3nc[nH]c23)cc1", "AC50": "631 nM (active)"}
{"smiles": "N[C@@H](Cn1ccc(=O)n(Cc2ccc(C(=O)O)cc2)c1=O)C(=O)O", "activity, negative = inhibition": "-42.7% (inactive)"}
{"smiles": "CC(O)(CS(=O)(=O)c1ccccc1)C(=O)Nc1cccc(C(F)(F)F)c1", "note": "(stereo not drawn)", "AC50": "2240 nM (active)"}
{"smiles": "c1ccc2sc(C3(N4CCCCC4)CCCCC3)cc2c1", "AC50": "inactive"}
{"smiles": "O[Si@](CCCN1CCCCC1)(c1ccc(F)cc1)C1CCCCC1", "AC50": "inactive"}
{"smiles": "CC1=C(O)C(=O)[C@H]2O[C@@H]2C1=O", "AC50": "158 nM (active)"}
{"smiles": "Cc1nc2ccccc2c(=O)n1-n1cnnc1", "activity, negative = inhibition": "-6.22% (inactive)"}
{"smiles": "CC[C@@H]1CN2CCc3cc(OC)c(OC)cc3[C@H]2C[C@@H]1C[C@@H]1NCCc2cc(O)c(OC)cc21", "activity, negative = inhibition": "-13.9% [at 25.6 µM] (inactive)"}
{"smiles": "CCC1=C(C[C@H]2NCCc3cc(OC)c(OC)cc32)C[C@H]2c3ccccc3CCN2C1", "activity, negative = inhibition": "-4.76% [at 11.4 µM] (inactive)"}
{"smiles": "C[C@@H]1[C@@H]2Cc3ccc(O)cc3[C@@]1(C)CCN2CC1CC1", "activity, negative = inhibition": "14.6% (inactive)"}
{"smiles": "Cc1ccccc1OCCN=Cc1c(O)n(C)c(=O)n(C)c1=O", "AC50": "10000 nM (active)"}
{"smiles": "c1cncc(CNCCN2CCNCC2)c1", "activity, negative = inhibition": "7.54% [at 11.4 µM] (inactive)"}
